Data on 67 compounds can be found in PubChem BioAssay AID1578 (Sanford-Burnham Center for Chemical Genomics, 2009).

The structures appear in SMILES notation. Screen size: about 290,000 compounds; about 3,000 (1%) were called active. Only a selection was taken, and actives are over-represented in it overall. Values without a mark were called inactive. Rule as the data show it: active = inhibition mostly above about 36% (no sharp cut-off); inactive = mostly below about 34%.

This test can be described thus: NOD1 signaling inhibitors, primary screen, cell-based, luminescence, uHTS (AID 1578).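 Also: HEK-293T reporter cells stimulated with the NOD1 agonist gamma-tri-DAP.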 The note with it: NOD1-driven NF-kB luciferase reporter cells, at 4 µM, active compounds read high. In general terms: Reporter assays use an easily measured gene product as a stand-in for the process of interest.
In general, inhibition refers to the relative decrease from the control value, in per cent. Consider `COc1ccc(-c2noc(CCC(=O)NCCc3ccccc3)n2)cc1OC`, for which the inhibition was -7.8%.
For the compound `CN(C(=O)COc1ccc(Cl)cc1Cl)c1nnc(C23CC4CC(CC(C4)C2)C3)s1`, the inhibition was -34.1%.
For the compound `CC(=O)N(C)c1cccc(-c2ccc3nnc(C)n3n2)c1`, the inhibition is -5.9%.
Regarding `CS(=O)(=O)N1CCN(c2ccccc2NC(=O)c2cc(Br)ccc2Cl)CC1`, the inhibition was -10.8%.
For the compound `CCOC(=O)N1CCN(C/C(C)=C/c2ccccc2)CC1`, the inhibition was -12%.
For the compound `CC1/C(=N/O)CC(c2ccco2)NC1c1ccco1` (configuration not stated), the inhibition is -0.7%.
For `CCOC(=O)c1[nH]c(C)c(CN(CCc2ccc(OC)c(OC)c2)C(=O)CCCC(=O)O)c1C`, the inhibition is -27.8%.
Consider `COc1ccc2cc(S(=O)(=O)N3CCOCC3)ccc2c1`, for which the inhibition is -5.6%.
Take `Nn1cnnc1N/N=C/c1cc(Br)cc(Br)c1O`: the inhibition is 82.4% (active).
Consider `N#C/C(=C\c1ccc(F)c(Cl)c1)S(=O)(=O)c1ccccn1`, for which the inhibition was 0.3%.
To `O=C(CCl)Nc1ccccc1Sc1ccccc1` belongs 21.3%; to `O=C(O)COc1ccccc1C(Nc1cccnc1)c1cc(Cl)c2cccnc2c1O` (configuration not stated), -3.2%; to `Cc1csc(NC(=O)c2cc3c(s2)CCCCC3)n1`, 73.7% (active).
`Cc1cc(/C=C2/SC(=S)N(c3ccc([N+](=O)[O-])cc3)C2=O)c(C)n1-c1cccnc1`: the inhibition was 74.8% (active).
Take `COc1ccc(N2C(=O)CC(Sc3nc4c(cc3C#N)CCC4)C2=O)cc1` (configuration not stated): the inhibition was -26.6%.
To `C/C(=N/NC(=O)c1ccc(C)s1)c1cccnc1` belongs -53.1%; to `COc1ccc(-n2c(C)cc(C3=NNC(=NC4CC4)SC3)c2C)cc1`, -7.5%.
On to `COc1ccc(C)cc1N=Nc1ccc(O)c2ncccc12`, for which the inhibition is -31.6%.
Regarding `Cc1[nH]n(-c2ncc(-c3ccc(Cl)cc3)s2)c(=O)c1C(c1ccc(Cl)cc1)C(C#N)C#N` (configuration not stated), the inhibition was 67.3% (active).
Consider `CCO[C@H]1OC(C(=O)N2CCCCCCC2)=C[C@@H](C)[C@@H]1CCCO`, for which the inhibition is 40% (active).
As to `C[n+]1c(/C=C/c2ccc(O)cc2)ccc2ccccc21`, the inhibition is -15.4%.
On to `CCOC(=O)c1c(NC(=O)N/N=C/c2ccccc2OCC)sc(C(C)=O)c1C`, for which the inhibition was -33.7%.
With `N/C(=N\OCc1ccc([N+](=O)[O-])cc1)c1ccccn1` the figure was 88.4% (active); with `Cc1cccc(NC(=O)C2COc3ccccc3O2)c1` (configuration not stated), -23%; with `Cn1c(=O)c2c(nc(N3CCN(c4ccc([N+](=O)[O-])cc4)CC3)n2C)n(C)c1=O`, 0.8%.
As for `CC(=O)NC1(c2ccccc2)CCN(c2cc(C)nc(-c3ccccc3)n2)CC1`, the inhibition is 52.2% (active).
For `Cc1ccc2cc(NC(=O)CC(CC(=O)O)c3ccccc3)ccc2n1` (configuration not stated), the inhibition was -10.4%.
With `Cc1ccc2nc(-c3ccc(O)c(O)c3)cn2c1`, the inhibition was -18.6%.
As for `Cc1nc2c(=O)n(C)c(=O)n(C)c2nc1Cl`, the inhibition was 94.4% (active).
To `CC1(C)CC(=O)c2sc(NS(=O)(=O)c3ccccc3)nc2C1` belongs -13.7%; to `COC(=O)c1ccc(Cl)c(NC(=O)c2cccc([N+](=O)[O-])c2C)c1`, -17.4%.
For `COc1ccc2nc(C)c(C(N)=O)cc2c1`, the inhibition was 5.9%.
Turning to `CC(C)Oc1cccc(NC(=O)c2cnccc2C(F)(F)F)c1`, the inhibition was -4.2%.
On to `O=C(NCc1ccccc1)C1=C[C@@H](C2CC2)C[C@@H](OCCCCO)O1`, for which the inhibition was -27.5%.
Regarding `CN=c1scc(-c2ccccc2Br)n1/N=C/c1ccc[nH]1`, the inhibition is 12.4%.
`Cc1cc(C(=O)NC2CCCN(Cc3ccccc3F)C2)no1` (configuration not stated): the inhibition was -19.1%.
As to `CS(=O)(=O)c1sc(C#N)c2c1C(=O)CC(c1ccccc1)C2` (configuration not stated), the inhibition is 43.9% (active).
For `CC(=O)Nc1cccc(Cl)c1C(=O)O`, the inhibition is -21.4%.
`Cc1csc(NC(=O)c2cc3c(s2)CCC3)n1`: the inhibition was 5.9%.
Regarding `C/C(=N\Nc1ccc(C(=O)O)cc1)c1ccc(Br)cc1`, the inhibition is 5%.
With `O=C(OCC(=O)C12CC3CC(CC(C3)C1)C2)c1cnccn1`, the inhibition was -23.7%.
For `CCC(C)C(NC(=O)C(CC(C)C)NC(=O)C(CO)NC(=O)C1CCC(=O)N1)C(=O)OC` (configuration not stated), the inhibition is -36%.
On to `COc1ccc(OCCn2c(NC(=O)c3ccco3)nc3ccccc32)cc1`, for which the inhibition is 9.1%.
As to `Cc1ccc(N2C(=O)C3C(c4ccccc4)N4CCCN4C3(C)C2=O)cc1` (configuration not stated), the inhibition was -27.5%.
For `COc1cccc(C2Nc3ccccc3NC3=C2C(=O)CC(C)(C)C3)c1OC` (configuration not stated), the inhibition is -8.8%.
On to `COc1ccc(N(C)C(=O)c2cnc(N3CCN(c4ncccn4)CC3)c3ccccc23)cc1`, for which the inhibition is -20%.
`Cc1ccc(N2CN=c3s/c(=C\c4ccccn4)c(=O)n3C2)cc1`: the inhibition is -21.2%.
Take `Cc1ccc(C)c(N2CCN(CCCNC(=O)Cn3cc4c(n3)CCC(C)C4)CC2)c1` (configuration not stated): the inhibition was -16.2%.
To `COc1cccc2c1OC1(C)CC2NC(=O)N1c1cccc(C(=O)N2CCN(c3ccccn3)CC2)c1` (configuration not stated) belongs -17.8%; to `CCCCN=Cc1c(C)[nH]n(-c2ccccc2)c1=S`, 0.8%; to `NS(=O)(=O)c1ccc(CNC(=O)CSc2ccccc2)cc1`, -19.9%.
On to `CCCC(=O)c1ccc2c(c1)OCCO2`, for which the inhibition is 1.3%.
Take `O=C(Nc1ccncc1)c1cccs1`: the inhibition was 37.2%.
`O=C(NCc1cccnc1)c1ccc(-c2cccc(Cl)c2Cl)o1`: the inhibition was 40.8% (active).
In the case of `O=C(COc1ccccc1)Nc1nc(-c2ccc(S(=O)(=O)N3CCOCC3)cc2)cs1`, the inhibition was 3.4%.
Take `Fc1ccc2[nH]c3c(N4CCN(Cc5ccc6c(c5)OCO6)CC4)ncnc3c2c1`: the inhibition is 58.2% (active).
To `CCN1CCN(CC(O)COCCOc2ccc(Br)cc2)CC1` (configuration not stated) belongs -19.1%.
In the case of `Cc1sc(NC(=O)Nc2ccccc2)c(C(N)=O)c1C`, the inhibition is -40.3%.
`CC1CCc2cc(F)ccc2N1C(=O)CCC(=O)O` (configuration not stated): the inhibition was -29.7%.
As to `COc1ccccc1-[n+]1c(C)cc(/C=C2\Sc3ccccc3N2C)cc1C`, the inhibition is 28.9%.
Take `Cc1ccc(-n2[nH]c(=O)c(-c3ccccn3)c2C)cc1`: the inhibition was 65.1% (active).
To `N#CC(c1nc2ccccc2nc1OCCO)S(=O)(=O)c1ccccc1` (configuration not stated) belongs -3.6%; to `CCCc1ccc(S(=O)(=O)NCC2CCCN2CC)cc1` (configuration not stated), -7.8%.
With `CCNc1nc(NC(C)C)nc(Oc2ccc(/C=N/O)cc2)n1`, the inhibition was -10.5%.
`CCc1nnc(NC(=O)c2ccc(NC(=O)C(C)C)cc2)s1`: the inhibition was -39.9%.
To `Cc1cc(/C=C2/NC(=O)NC2=O)c(C)n1-c1ccccn1` belongs -34.5%.
To `Cc1nn(Cc2ccc(F)cc2)c2sc(C(=O)Nc3ccc(N4CCOCC4)cc3N3CCOCC3)cc12` belongs -10.3%.
